Source: PubChem (several laboratories)
A selection: hits, their analogues and other compounds. The true share with any hit is near 2.8%.
AHR act: activates the human aryl hydrocarbon receptor | AHR-responsive luciferase reporter cells, luminescence | AID 2796 | P35869 | activation, % at 5 µM | hit rate 2.5% among 320,000; in the data active = activation above about 47%;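 also: 0% = vehicle wells and 100% = reference agonist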
Target sequence (P35869 whole entry, looked up): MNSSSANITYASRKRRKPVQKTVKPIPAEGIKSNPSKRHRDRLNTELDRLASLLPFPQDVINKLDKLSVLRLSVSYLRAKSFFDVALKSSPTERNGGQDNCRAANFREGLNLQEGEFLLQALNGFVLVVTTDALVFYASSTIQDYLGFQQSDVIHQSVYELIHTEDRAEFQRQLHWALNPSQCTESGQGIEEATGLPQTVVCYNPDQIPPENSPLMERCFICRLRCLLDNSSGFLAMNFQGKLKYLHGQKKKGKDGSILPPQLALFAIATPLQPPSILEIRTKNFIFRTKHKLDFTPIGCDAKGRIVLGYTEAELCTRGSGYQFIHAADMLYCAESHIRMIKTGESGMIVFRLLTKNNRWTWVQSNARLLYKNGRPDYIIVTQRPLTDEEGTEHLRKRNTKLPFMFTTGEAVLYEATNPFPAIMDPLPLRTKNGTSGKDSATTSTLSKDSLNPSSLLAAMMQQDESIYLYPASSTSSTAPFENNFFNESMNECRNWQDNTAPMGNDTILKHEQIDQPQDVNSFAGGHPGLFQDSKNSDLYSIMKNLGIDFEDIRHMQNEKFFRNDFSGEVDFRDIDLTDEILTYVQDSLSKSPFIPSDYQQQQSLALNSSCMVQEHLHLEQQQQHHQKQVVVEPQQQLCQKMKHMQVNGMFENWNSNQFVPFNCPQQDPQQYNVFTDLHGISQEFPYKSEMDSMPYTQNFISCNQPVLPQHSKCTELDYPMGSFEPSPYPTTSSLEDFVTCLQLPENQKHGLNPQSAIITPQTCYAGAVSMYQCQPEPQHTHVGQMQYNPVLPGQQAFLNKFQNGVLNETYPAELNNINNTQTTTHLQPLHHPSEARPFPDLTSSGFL
pCIP destab: lowers stability of the mouse p/CIP coactivator protein | Q05BA5 | hit rate 0.01% among 290,000 | decrease of EGFP signal, % at 10 µM | F442A p/CIP-EGFP cells, EGFP fluorescence, 16 h;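 active = EGFP signal decrease of at least 30% at 10 µM or well 3 SD below plate mean, unless failing retest; inactive = the rest, including hits failing retest or dose response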
PolyA inhibitor: yeast polyadenylation inhibition; S. cerevisiae SKY197-pL101 polyadenylation reporter, beta-gal luminescence; efflux-impaired pdr1/pdr3 knockout yeast; score 100 = 6 SD above DMSO; activity score, % at 12 µM; hit rate 0.02% among 300,000;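 active = lowest replicate activity score at least 50, where 100 means six control SD above control mean; inconclusive = lowest score under 50 but half or more replicates reach 50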;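 also: yeast exposed to compound for 9 h at 30 °C; higher score means more reporter readthrough which indicates perturbed polyadenylation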
HIF activator: HIF pathway transcriptional activation. U2OS HRE-luciferase reporter, luminescence; normalized: DMSO 0%, desferrioxamine 100%. activation, % at 7.5 µM (by protocol). hit rate 0.32% among 300,000. AID 1910;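 active = mean activation of at least 10% of the iron chelator positive control signal, with at least half of replicates also reaching 10%; inconclusive = mean and replicate majority disagree about reaching 10%; inactive = mean and most replicates under 10%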
Platelet DG rel: platelet dense granule release activity | inhibition, %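 (compounds screened at 7.5 µM in platelet-rich plasma)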 | human platelet-rich plasma, SFLLRN dense granule ATP release, luminescence | AID 1663 | hit rate 0.22% among 300,000;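 active = mean replicate score, as percent of positive control, at or above 50; inconclusive = mean below 50 but at least one replicate at or above 50; inactive = mean and every replicate below 50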
* = called active by the depositor; ? = inconclusive; / = not tested or not shown.

SMILES	AHR act	pCIP destab	PolyA inhibitor	HIF activator	Platelet DG rel
COC(=O)c1ccccc1NC(=O)CSc1ncn[nH]1	1.9	2.3	-4.7	-0.2	6.0
Cn1cncc1C#Cc1c(C=O)[nH]c2ccccc12	68.2*	/	/	/	/
Cc1cc(SCC(=O)N/N=C/c2cccnc2)nc2c(C)cccc12	10.3	-0.6	5.2	-0.2	8.5
Cc1ccc(-c2csc(NC(=O)c3c(C)noc3C)n2)s1	76.0*	/	/	/	/
O=c1cc(-c2cccc(Br)c2)oc2cccc(O)c12	48.5*	4.4	19.1	-0.1	1.0
O=c1cc(COc2ncnc3c(Cl)cc(Cl)cc23)nc2sccn12	0.5	-5.1	6.1	0.0	52.3*
COc1cc2c(cc1OC)C(c1ccccc1)N(C(=O)CCl)CC2 (centres undefined)	5.6	6.2	-10.6	-0.5	9.0
CN(CC1CCCO1)S(=O)(=O)c1ccc(C(=O)Nc2nccs2)cc1 (centres undefined)	3.4	8.1	4.3	278.7*	8.9
COc1ccc(-c2nc3cccc(C)n3c2NCc2ccco2)cc1OC	56.6*	5.4	2.6	2.3	13.5
CCOC(=O)c1ccc(N=Nc2c(C)[nH]n(-c3ccccc3)c2=O)cc1	3.4	5.7	-11.3	-0.9	2.3
CCOc1ccccc1CNc1ccc(N2CCOCC2)c(C(=O)O)c1	3.1	0.3	8.2	-0.5	1.0
CCOc1ccc(N=C2NC(=O)S/C2=C\c2ccc(N(C)C)cc2)cc1	62.2*	-104.9	-40.6	1.4	-2.4
O=C(Nc1cc(Cl)ccc1-n1cncn1)c1ccc([N+](=O)[O-])s1	68.4*	-38.8	-4.4	0.0	10.6
O=C(COc1ccc2c(c1)OCO2)Nc1nncs1	69.2*	-9.0	0.0	3.5	-15.6
C(=N\Nc1nc2ccccc2s1)/c1cccs1	76.2*	-4.7	-57.6	1.1	-0.8
CN(CC(=O)Nc1ccccc1Br)CC(=O)Nc1ccccc1C(F)(F)F	-1.6	-11.8	-5.3	-0.1	0.9
O=C(Nc1ccc2c(c1)OCO2)c1noc2c1CCCC2	55.0*	-16.4	-5.0	0.2	-9.6
O=c1c2ccccc2nc(COc2ccccc2)n1/N=C/c1cn[nH]c1-c1ccccc1	4.7	-7.7	-13.4	0.2	-5.6
O=C(Oc1ccc(Br)cc1C(=O)/C=C/c1ccccc1F)c1ccco1	56.5*	/	-21.3	0.9	-1.6
Cc1ccc(N2C(=O)CC(c3c[nH]c4ccccc34)C2=O)cc1 (centres undefined)	3.9	12.7	-6.3	0.7	-4.0
CCc1ccc(N/C(N)=N/c2nc(CSc3ncccn3)cc(=O)[nH]2)cc1	50.1*	-4.9	-7.5	-0.1	-0.3
O=C(Nc1ccc(Cl)cc1)N1CCc2ccccc2C1	62.7*	-14.3	3.4	1.0	5.5
Nc1ccccc1C(=O)N=Nc1[nH]c(N)c2ccccc12	61.2*	-1.2	0.2	0.9	3.6
CN(CC(=O)Nc1ccccc1C(=O)N1CCCC1)S(=O)(=O)c1ccc(Cl)cc1	-1.4	-3.6	11.5	0.1	-10.3
Cc1ccc2c(c1)C(c1ccncc1)=NNC(c1ccccc1)=N2	-0.1	-16.3	1.2	2.2	1.9
SMILES	AHR act	pCIP destab	PolyA inhibitor	HIF activator	Platelet DG rel
Oc1sc(C=Nc2ccccc2)c2ccccc12	49.9*	-96.7	-28.7	1.1	-0.6
COc1ccc(/C=C/c2ccc3cccc(O)c3n2)c(OC)c1OC	-1.3	3.6	-22.1	7.8	2.6
CCCc1c(C(=O)N/N=C/c2ccccc2C(F)(F)F)nnn1-c1nonc1N	-4.2	1.3	-11.1	0.1	1.0
Cn1c(=O)c(C(=O)NCCc2ccccc2)c(O)c2ccccc21	72.2*	0.2	25.7	-0.2	3.2
Oc1ccc2ccccc2c1N=Nc1ccccc1F	50.1*	-1.8	-13.8	0.9	-0.7
COc1ccccc1-c1cc2nc(C)cc(C)n2n1	49.3*	5.7	-17.4	0.2	4.2
COc1cc(CNc2nc(C)c([N+](=O)[O-])c(C)c2C#N)cc(OC)c1	7.7	-6.3	-4.8	-0.3	-1.7
CN1CCN(c2c([N+](=O)[O-])cnc3ccccc23)CC1	3.4	/	3.5	0.0	9.3
COCC(=O)Nc1c(C(=O)Nc2ccccc2OC)oc2ccccc12	83.5*	17.2	1.0	1.2	0.6
COc1ccc(-n2nc3ccccc3n2)cc1	17.1	9.9	7.2	3.4	-3.2
CC(=O)Nc1ccc(NC(=O)COC(=O)CCc2nc3ccccc3s2)cc1	4.3	-13.4	3.5	0.1	9.4
O=c1[nH]c(Nc2nc3ccccc3o2)nc2c1CCCC2	54.9*	-8.8	-19.0	2.5	-3.6
Clc1ccc(-c2nc(NCCCN3CCOCC3)c3ccccc3n2)cc1	70.7*	5.3	-2.3	-0.2	6.7
Nn1c(COc2cccc(Cl)c2)nc2ccccc2c1=O	57.9*	-12.7	7.7	2.5	-2.2
C/C(O)=C(\N=Nc1cc(C)ccc1O)C(N)=O	51.5*	-0.5	-22.8	0.1	0.6
Nc1cccnc1Sc1cc(Cl)c(Cl)cc1Cl	59.5*	-15.0	-9.3	-0.4	-2.0
COc1ccc(NC(=O)Nc2cccc(C)n2)c(OC)c1	-0.5	6.0	2.3	-13.0	-5.8
Nc1c(C(=O)c2ccccc2)sc2c1c(=O)[nH]c(=O)n2-c1ccccc1	-0.2	-11.7	4.1	0.5	13.8
Fc1ccc(-c2csc(-c3cccnc3)n2)cc1F	67.6*	2.3	-17.6	3.9	13.1
COc1cccc(N2C(=O)Nc3ccc(Br)cc3C2(O)C(=O)NCCCOC(C)C)c1 (centres undefined)	-0.3	-1.3	-4.4	-1.9	4.8
CC(C)(O)CNC(=O)C(Cc1ccccc1)N1C(=O)c2ccccc2C1=O (centres undefined)	0.9	-11.7	23.7	-1.8	2.2
NC(=O)c1ccc(N2CCNC(=O)C2)c([N+](=O)[O-])c1	1.5	1.4	11.4	0.3	-14.7
COC(=O)c1c(-c2ccc(C)cc2)csc1NC(=O)c1c(-c2ccccc2)noc1C	2.2	-4.3	-2.5	-0.9	0.2
COc1ccc(Cl)cc1NC(=O)C[n+]1cccc(C)c1	4.6	0.0	-22.0	-24.2	7.4
COc1c(Cl)ccc(Cl)c1C(=O)NC(=S)N1CCOCC1	-1.4	1.0	3.5	-0.9	8.8
SMILES	AHR act	pCIP destab	PolyA inhibitor	HIF activator	Platelet DG rel
COc1ccc(-n2nc3cc(C)c(NC(C)=O)cc3n2)cc1	75.4*	1.0	-14.4	-0.4	10.5
COc1ccc(OC)c(NC2c3ccccc3C(=O)N2c2cccnc2)c1 (centres undefined)	-2.2	-12.7	18.4	-0.4	1.1
O=C(CN1C(=O)COc2ccccc21)c1ccc(Cl)cc1	49.8*	-4.2	3.1	-1.1	-3.5
COc1ccc(CCNC(=O)CC(NC(=O)c2ccccc2Cl)c2ccccc2)cc1 (centres undefined)	-0.8	-14.9	2.6	46.3*	10.3
O=C(CN1C(=O)CCOc2ccccc21)Nc1ccc(Cl)c(S(=O)(=O)N2CCOCC2)c1	-1.2	/	/	/	/
CC1CC(NC(=O)C2(C)CC2(Cl)Cl)CC(C)(C)C1 (centres undefined)	1.8	-4.8	-13.8	-0.5	-1.8
Cc1c(C(=O)Nc2nonc2-c2ccc(F)cc2)oc2ccc(F)cc12	33.4	-6.2	103.1*	0.2	-1.9
